A selection: hits, their analogues and other compounds. The true share with any hit is near 21%.
Shiga inhibitor: A qHTS for Small Molecule Inhibitors of Shiga Toxin; Vero cells, Shiga toxin protein synthesis inhibition reporter; inhibition, % at 38.7 µM; hit rate 9.2% among 290,000; in the data active = inhibition mostly above about 28%, no sharp cut-off; inactive = mostly below about 43%
Pf growth 96h: Primary qHTS for delayed death inhibitors of the malarial parasite plastid, 96 hour incubation; hit rate 6.9% among 320,000; Potency, µM (top dose mostly 28.7 µM), most hits filed as inhibitors; P. falciparum luciferase reporter growth, 96 h; AID 504834, 2011
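Two parasite generations (96 h, 37 C, 5% CO2) of compound exposure in infected erythrocytes (0.05% parasitemia, 2% hematocrit). Luciferase-reporter P. falciparum; decreased luminescence indicates inhibited growth, aimed at apicoplast-acting delayed death.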
NS1 inh: qHTS Assay for Inhibitors of Influenza NS1 Protein Function. Potency, µM (series often up to 46.1 µM). hit rate 0.4% among 270,000; calls by dose curve; also: actives are rising curves; nearly all actives have a fitted effect of over 50% in size
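Read-out: OD600 growth recovery of NS1-expressing budding yeast. Cells grown overnight at 30C in -URA glucose medium, washed, resuspended and diluted 1:100 in 2% galactose assay medium, pH 6.0. Same strain lacking NS1 served as positive control.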
Pf growth 48h: Primary qHTS for delayed death inhibitors of the malarial parasite plastid, 48 hour incubation; P. falciparum luciferase growth in erythrocytes, 48 h; Potency, µM (highest dose often 28.7 µM), hits mostly inhibitors; hit rate 5.9% among 310,000
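Read-out is firefly luciferase luminescence from an integrated reporter in P. falciparum, so falling signal marks reduced parasite growth. Infected erythrocytes were at 2% hematocrit and 0.1% parasitemia (final) in Albumax-supplemented RPMI 1640.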
Sm TGR block: qHTS Assay for the Inhibitors of Schistosoma Mansoni Peroxiredoxins; purified TGR, DTNB reduction, TNB absorbance 405 nm; Potency, µM (highest dose often 114 µM), most hits filed as inhibitors; AID 485364, 2010; Schistosoma mansoni thioredoxin glutathione reductase (TGR), Q962Y6; hit rate 3% among 360,000; also: nearly all actives have a fitted effect of over 60% in size
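First, TGR (20 nM dispensed) and NADPH were mixed with compound. Second, a 15 min room-temperature incubation followed. Third, further NADPH and then DTNB were added to start the reaction. Finally, TNB absorbance was monitored kinetically.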
Cycloheximide cs: Cycloheximide Counterscreen for Small Molecule Inhibitors of Shiga Toxin; cell reporter, cycloheximide protein synthesis inhibition counterscreen; max response, %; hit rate 12% among 300,000; AID 2314, 2010; in the data active = max response mostly above about 13%, no sharp cut-off; inactive = mostly below about 14%; also: read at 38.3 µM for the half of the compounds with a filed dose
Large screens that a line does not name were inactive. Unless noted, calls follow the shape of the dose curve; as a rule, active = well fitted curve in the direction sought with a large enough effect; inconclusive = small, poorly fitted or top-dose-only effect, or another doubt; inactive = no such curve, though single readings can be large; an effect the other way counts as inactive or inconclusive.

COc1cccc(-n2cc(C(=O)NCCCOC(C)C)c3ccccc3c2=O)c1	none
O=C(/C(N=Nc1cccc(C(F)(F)F)c1)=C(/O)c1cccs1)C(F)(F)F	Shiga inhibitor 66, Pf growth 96h 5.2µM, Pf growth 48h inconclusive, Cycloheximide cs 35
COc1ccc(C)c2sc(NC(=O)c3ccc(S(=O)(=O)N4CCCCC4)cc3)nc12	none (no result: Shiga inhibitor, Pf growth 96h, NS1 inh, Pf growth 48h, Cycloheximide cs)
Cc1ccccc1NC(=O)NC1CCCc2ccccc21 (centres undefined)	Pf growth 96h inconclusive, Pf growth 48h inconclusive
COc1ccc(N2CCN(C(=O)c3nn(C)c4c3CS(=O)(=O)c3ccccc3-4)CC2)cc1	none
CCc1nc2ccc(C(=O)NCc3ccc(SC)cc3)cc2nc1CC	none (no result: Shiga inhibitor, Pf growth 96h, NS1 inh, Pf growth 48h, Cycloheximide cs)
O=C(CSc1n[nH]c(-c2ccccn2)n1)Nc1ccccc1F	Pf growth 96h 10µM
S=C(NCCc1ccccc1)NCCc1ccccc1	Shiga inhibitor 57, Cycloheximide cs 51
O=C(CSc1ccccc1)NCc1ccc2c(c1)CCN2C(=O)c1ccc(Cl)cc1	none (no result: Shiga inhibitor, Pf growth 96h, NS1 inh, Pf growth 48h, Cycloheximide cs)
N#CC1=C2SCN(Cc3ccco3)CN2C(=O)CC1c1c(F)cccc1Cl (centres undefined)	Sm TGR block 45µM (no result: Pf growth 48h)
Cc1cccc(C(=O)OCC(=O)Nc2nccs2)c1	Cycloheximide cs 19
CCN(CC)C(=O)c1ccc(CS(=O)(=O)Cc2ccccc2)cc1	Pf growth 96h inconclusive
Cc1ccc(OCc2cc(C(=O)N(C)CCc3ccccn3)no2)cn1	none
COc1ccc(CN(C(=O)c2snc(C(N)=O)c2N)C(C(=O)NC2CCCC2)c2cc(OC)ccc2OC)cc1 (centres undefined)	Pf growth 96h 2.08µM, Pf growth 48h 10.4µM
CCOc1cc2c(cc1OCC)C(c1ccccc1)N(c1ccccc1)C(=O)C2 (centres undefined)	Pf growth 96h 4.1µM, Pf growth 48h inconclusive
CCOC(=O)c1ccc(NC(=O)CCOc2ccccc2)cc1	none (no result: Pf growth 48h)
Nc1nc(-c2ccccc2)nc(-c2ccccc2O)n1	none (no result: Shiga inhibitor, Pf growth 96h, Pf growth 48h, Sm TGR block, Cycloheximide cs)
COc1cc(N2CCCC2)ccc1[N+](=O)[O-]	Pf growth 96h inconclusive, NS1 inh inconclusive
CC(NC(=S)Nc1ccc([N+](=O)[O-])cc1)c1ccncc1 (centres undefined)	Pf growth 48h inconclusive, Sm TGR block 45µM
CCOc1ccc(CC2c3cc(OCC)c(OCC)cc3CCN2C(=O)c2cc(OC)c(OC)c(OC)c2)cc1OCC (centres undefined)	Pf growth 96h 1.3µM, Pf growth 48h 1.5µM
CSCCC(NS(=O)(=O)c1ccccc1)C(=O)Nc1nccs1 (centres undefined)	none (no result: Shiga inhibitor, NS1 inh, Cycloheximide cs)
COC/C=C/C1=CC2=CC(=O)C(C)(OC(=O)c3cnc4ccccc4n3)C(=O)C2=CN1C1CCCCC1 (centres undefined)	Sm TGR block inconclusive
Cc1ccc(OCC(=O)Nc2ccc(F)cc2)cc1C	Shiga inhibitor 46, Cycloheximide cs 39
COc1ccc(/C=N/Nc2ccc(C(=O)O)cc2)c(OC)c1OC	Shiga inhibitor 80, Pf growth 96h inconclusive, Cycloheximide cs 47
COc1ccccc1-c1cc(C(=O)NC(C)c2ccccc2)no1 (centres undefined)	Pf growth 96h inconclusive, Pf growth 48h inconclusive
C=CCC1(CC=C)CCCN1C(=O)c1cc(COc2ccc(F)c(F)c2)on1	Pf growth 48h inconclusive, Sm TGR block inconclusive
CN1Cc2c(N3CCOCC3)nc3sc(C(=O)c4ccc(Br)cc4)c(N)c3c2CC1(C)C	Pf growth 96h 9.3µM, Pf growth 48h 4.1µM
C/C(=N/NC(=O)CNS(=O)(=O)c1ccccc1)c1ccc(Br)cc1	Pf growth 96h 13.1µM, Pf growth 48h inconclusive
O=C(O)CCC(=O)c1ccc2sc3ccccc3c2c1	none (no result: Shiga inhibitor, Pf growth 96h, Pf growth 48h, Sm TGR block, Cycloheximide cs)
Cc1ccc(C(=O)Cn2nc(C)c([N+](=O)[O-])c2C)c(C)c1	Shiga inhibitor 57, Cycloheximide cs 20 (no result: NS1 inh)
O=C(NC1CCCC1)c1cc(S(=O)(=O)N2CCCC2)ccc1Cl	none
Cc1cc(=O)[nH]c2n[nH]c(-c3ccccc3)c12	Cycloheximide cs 15 (no result: Pf growth 96h)
COc1cc(-c2cc(C(=O)NCc3ccco3)c3ccccc3n2)cc(OC)c1OC	Pf growth 96h 10µM, Pf growth 48h inconclusive, Cycloheximide cs 23
COc1ccc(CNC(=O)c2ccc[nH]2)cc1	none (no result: Sm TGR block)
Cc1nc2ccc(NC(=O)Cc3cccc(F)c3)cc2s1	Shiga inhibitor 38.9, Cycloheximide cs 36.0 (no result: NS1 inh)
COc1ccc(OC)c(NC(=O)CCC(=O)N(Cc2ccc(OC)c(OC)c2)c2nccs2)c1	none (no result: Sm TGR block)
CC(=O)c1ccc(NC(=O)CSc2nccn2CCc2ccccc2)cc1	Shiga inhibitor 87.9, Cycloheximide cs 33.0 (no result: Pf growth 96h)
O=C(C(Cc1ccccc1)n1cccc1)N1CCc2ccccc21 (centres undefined)	Pf growth 96h inconclusive, Pf growth 48h inconclusive, Sm TGR block 35µM
Cc1onc(-c2ccccc2Cl)c1C(=O)NCCn1c(C)cc2ccccc21	Pf growth 96h 10µM, NS1 inh inconclusive, Pf growth 48h 13µM
CCN(CC(=O)Nc1ccc2c(c1)CCC2)Cc1nc2ccccc2c(=O)[nH]1	Shiga inhibitor 54.6, Sm TGR block 50.1µM
O=C(CCc1ccc(S(=O)(=O)N2CCOCC2)cc1)Nc1cc(Cl)ccc1N1CCOCC1	Pf growth 48h 6.6µM
Cc1ccc(NC(=O)C(=O)NCC2CCCO2)cc1C (centres undefined)	Shiga inhibitor 100, Cycloheximide cs 31 (no result: Sm TGR block)
Cc1cccc(-n2c(C)cc(C=C3C(=O)c4ccccc4C3=O)c2C)c1	Cycloheximide cs 20.7
CC1=C(C(=O)OCC(C)C)C(c2ccccc2Cl)NC(=O)N1C (centres undefined)	Sm TGR block inconclusive (no result: Pf growth 48h)
CCOC(=O)C1C(c2ccccc2)C(C(=O)OCC)C1c1ccccc1 (centres undefined)	Pf growth 96h inconclusive, Pf growth 48h inconclusive
CCOC(=O)c1c(NC(=O)Cc2ccccc2)sc2c1CCN(C)C2	none
O=C(Nc1ccc(F)cc1F)N1CCN(CCc2ccccc2)CC1	Pf growth 48h 2.33µM
O=C(NCc1ccccn1)C1CCN(Cc2cccc(OCc3ccccc3)c2)CC1	Pf growth 96h inconclusive
COc1cc(/C=N/NS(=O)(=O)c2ccc3ccccc3c2)ccc1OCCN1CCOCC1	Pf growth 96h inconclusive, Cycloheximide cs 18
COC(=O)c1cc(S(=O)(=O)NCc2ccccc2Cl)c[nH]1	Pf growth 96h 2.62µM
Cc1ccc(NC(=O)c2cc([N+](=O)[O-])ccc2NCc2cccnc2)cc1	Pf growth 96h inconclusive, Pf growth 48h 13µM
COc1ccccc1N1CCN(C(=O)c2cc(S(=O)(=O)N3CCOCC3)ccc2C)CC1	Pf growth 48h inconclusive (no result: Shiga inhibitor, NS1 inh, Cycloheximide cs)
CC(=O)NC(Cc1ccccc1)C(=O)NC1CCN(C(=O)NC2CCCCC2)CC1 (centres undefined)	none

Screening results: PubChem, National Center for Advancing Translational Sciences (NCATS)
